40 compounds from PubChem BioAssay (NCI) can be followed below.

SMILES strings stand for the structures. This is part of a sample that, as a whole, favours compounds with a hit. Of some 83,000 tested, about 20% had one in any assay.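 Compound tested at a single concentration for 48 hours in 96-well plates; a percent growth value below 10 was scored as active.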 Active and inactive are the calls of the source.

The assay relates to UACC-62 melanoma. As to the kind of experiment: NCI-60 one-dose screen, 48 h (100 = growth as untreated, 0 = no growth, -100 = all killed). Conditions: 10 µM unless noted. On the procedure:
Growth inhibition of the UACC-62 human tumor cell line is measured as a screen for anti-cancer activity. Cells are grown in 96 well plates and exposed to the test compound for 48 hours. Compounds are tested at a single concentration, which is 10^-5 M for most compounds. The reported endpoint is percent growth (GI% or GIPRCNT), where numbers from 0 - 100% represent growth inhibition, and numbers from -100% - 0 represent cell death. For example, a value of 40 represents 60% growth inhibition. A value of 0 means no net growth occurred over the course of the experiment. A value of -40 indicates 40% of cells at the beginning of the experiment died by the end of the experiment. A value of -100 means all cells are dead at the end of the experiment.
NCI-60 Human Tumor Cell Lines Screen was performed using the standard one-dose NCI protocol, which is described in more detail at https://dtp.cancer.gov/discovery_development/nci-60/default.htm.
Compounds with GIPRCNT values below 10 were considered active. Activity score was based on GIPRCNT using the following formula: […]
Score is 0 for GIPRCNT values of 100 or above, 50 for GIPRCNT values of 0, and 100 for GIPRCNT values of -100.
As to `CCCCC(C#N)C(N)=O` (stereo not given), the growth was 102% (inactive).

Regarding `NC(=Nc1ccccc1)SCCCCSC(N)=Nc1ccccc1`, the growth was 66.5% (inactive). Consider `Cc1cc(C(C)(C)c2cc(C)c(O)c(CN(C)C)c2)cc(CN(C)C)c1O`, for which the growth is 75.5% (inactive). Then `COc1cccc(C2C(C#N)=C(N)Oc3cc(OC)ccc32)c1` (stereo not given), with 30.9% (inactive); and `O=C1CCCN1C1CCN(Cc2cc3ccccc3[nH]c2=O)c2ccccc21` (stereo not given), with 85.5% (inactive). Take `CC(c1cc(Cl)ccc1O)c1cc(Cl)ccc1O`: the growth is 44.8% (inactive). In the case of `O=C(Nc1ccc(Nc2ccncc2)cc1)c1ccc(Nc2ccnc3ccc([N+](=O)[O-])cc23)cc1[N+](=O)[O-]`, the growth was 91.1% (inactive). As for `O=C(Nc1ccncc1)C(=O)c1cn(S(=O)(=O)c2cccc(F)c2)c2ccccc12`, the growth was 37.1% (inactive). Turning to `CSc1nc2c(c(=O)n1C)C(c1ccccc1)C1=C(N2)/C(=C/c2ccccc2)CCC1` (stereo not given), the growth was 58.2% (inactive). For the compound `COc1ccc(-c2cn(-c3ccccc3)c(-c3ccccc3)n2)cc1OC`, the growth is 62.4% (inactive). The figure for `CC[N+](C)(CC)CCCC(C)Nc1ccnc2cc(Cl)ccc12` (stereo not given) is 105% (inactive); for `N#Cc1c(N)[nH]c(S)c1C#N` it is 94.9% (inactive); for `CCN1C(=O)c2ccc3c4c(ccc(c24)C1=O)C(=O)N(CCCNCc1ccccc1OC)C3=O` it is -88.3% (active). As for `COC(=O)[C@]1(CCSC)N[C@H](c2cn(-c3ccccc3)nc2C)[C@@H]2C(=O)N(c3ccc(C)cc3)C(=O)[C@@H]21`, the growth was 102% (inactive). As to `COc1cc(C2CC(=O)Nc3c2cc(Br)c2ccccc32)cc(Br)c1OC` (stereo not given), the growth is 51.7% (inactive).

As to `Oc1[nH]c2ccc(Cl)cc2c1/C=c1/ccc2c(c1)N=C(c1ccc(C(F)(F)F)cc1)N=2`, the growth is 61.6% (inactive). For `CCC(C)CC(C)C(=O)c1c(O)ccn(O)c1=O` (stereo not given), the growth is 3.01% (active).

For `O=C1NCC(Nc2ccc(Br)cc2Cl)C(=O)N1` (stereo not given), the growth is 101% (inactive). Take `COc1ccc(C2=NNC(c3cc(Cc4ccc(O)c(C5CC(c6ccc(OC)cc6)=NN5)c4)ccc3O)C2)cc1` (stereo not given): the growth is 49.2% (inactive). In the case of `Cc1nc2c(O)cccc2cc1CO`, the growth was 94.6% (inactive). Regarding `COc1cc(/C=C2\COc3ccc(O)cc3C2=O)cc(OC)c1`, the growth was 62.6% (inactive).

As to `ClC1=C(Cl)C(Cl)=C(Cl)C1=Cc1ccc(Cl)cc1`, the growth is 58.6% (inactive). As to `Cc1c(NCc2nnc3n(Cc4ccccc4)c(=O)c4c5c(sc4n23)CCCC5)c(=O)n(-c2ccccc2)n1C`, the growth was 80% (inactive). The figure for `O=C(Nc1cccc2ccccc12)c1cc2c(cc1Br)OCO2` is 85.5% (inactive). The figure for `O=[N+]([O-])c1ccc(N/N=C/c2c(O)ccc3ccccc23)nc1` is 41.7% (inactive); for `CC(=O)Oc1ccc(C2OC(c3ccc4ccccc4c3OC(C)=O)=NN2C(C)=O)c(OC(C)=O)c1` (stereo not given) it is -11.8% (active); for `O=C(NCCCO)c1cc(Cl)ccc1O` it is 9.67% (active). With `COc1cc2cn3c4ccc(O)cc4nc(N)c3c2cc1OC`, the growth was -59.4% (active).

Turning to `COc1cc2c(cc1OCCCCCn1c(-c3ccc(OCc4ccccc4)cc3)nc3cc(N4CCOCC4)ccc31)N=C[C@@H]1CCCN1C2=O`, the growth is -76.5% (active).

As for `CCCn1cnc2c1c(=O)n(CCCCC(C)=O)c(=O)n2C`, the growth was 104% (inactive).

As for `O=C(Nc1ccccc1Cl)c1cnc2ccc(C3CCNCC3)cn12`, the growth was 93.6% (inactive). Consider `Oc1[nH]c2ccccc2c1/C=c1/ccc2c(c1)N=C(c1cc(F)cc(F)c1)N=2`, for which the growth is 58.2% (inactive).

`Cc1ccccc1NC(=O)c1cc2ccccc2cc1O`: the growth was 14.2% (inactive). As to `COC(=O)CCC1=C(C)C(C)=N/C1=C\c1[nH]c(-c2ccc[nH]2)cc1OC`, the growth was -67.4% (active). `COc1ccc2c(c1)C(=O)/C(=C/c1ccc([N+](=O)[O-])s1)O2`: the growth was -48% (active). `C=C(C)[C@H]1CC/C(C)=C/CC[C@]2(C)O[C@H]2CC/C(C=O)=C\C1O` (stereo not given in full): the growth was 106% (inactive).

With `Nc1ccc(C2=Nc3cccc4cccc(c34)S2)cc1`, the growth was 79.8% (inactive). Consider `CCC1=C(c2ccc(OC)cc2)C(C)(C)Oc2cc(O)c(CN3CCCC3)cc21`, for which the growth was 90.1% (inactive).

Regarding `O=C1c2nsnc2C(=O)c2c(F)c(F)c(F)c(F)c21`, the growth is -86.9% (active).

`COc1ccc2c(c1)C(=O)/C(=C/c1cccc(OCC(=O)c3ccccc3)c1)CC2`: the growth is 70.2% (inactive).
